Results: PubChem BioAssay AID1159580 (chemical genetic matrix, 2015)
In all, about 5,500 compounds went through this assay and about 2,000 (36%) were called active. About 18% were inconclusive and are not listed. No stated cut-off is given here; in the data, active means normalized growth mostly below about 0.91 (no sharp cut-off); inconclusive means no clear call, values can overlap the other calls; inactive means mostly above about 0.92. Some of the results follow.

Assay: chemical genetic growth profiling, strain panel (AID 1159580);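 further: tested at 20 µM; growth read once vehicle control cultures reached saturation at 30 °C; 1 = growth at the plate median or of vehicle wells; lower values mean less growth of the strain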
Conditions: growth OD
[1] = S. cerevisiae deletion strains, locus YAL013W, strain DEP1, hits give low values
[2] = S. cerevisiae deletion strains, locus YBR229C, strain ROT2, hits give low values
[3] = S. cerevisiae deletion strains, locus YDL101C, strain DUN1, hits give low values
[4] = S. cerevisiae deletion strains, locus YDR150W, strain NUM1, hits give low values
[5] = S. cerevisiae deletion strains, locus YEL061C, strain CIN8, hits give low values
[6] = S. cerevisiae deletion strains, locus YGR078C, strain PAC10, hits give low values
[7] = S. cerevisiae deletion strains, locus YHR030C, strain SLT2, hits give low values
[8] = S. cerevisiae deletion strains, locus YHR087W, strain rtc3, hits give low values
[9] = S. cerevisiae deletion strains, locus YJR075W, strain HOC1, hits give low values
[10] = S. cerevisiae deletion strains, locus YKL190W, strain CNB1, hits give low values
[11] = S. cerevisiae deletion strains, locus YLR039C, strain RIC1, hits give low values
[12] = S. cerevisiae deletion strains, locus YLR058C, strain SHM2 (second series), hits give low values
[13] = S. cerevisiae deletion strains, locus YLR085C, strain ARP6, hits give low values
[14] = S. cerevisiae deletion strains, locus YLR262C, strain YPT6, hits give low values
[15] = S. cerevisiae deletion strains, locus YML094W, strain GIM5, hits give low values
[16] = S. cerevisiae deletion strains, locus YMR219W, strain ESC1, hits give low values
[17] = S. cerevisiae deletion strains, locus YMR307W, strain GAS1, hits give low values
[18] = S. cerevisiae deletion strains, locus YNL153C, strain GIM3, hits give low values
[19] = S. cerevisiae deletion strains, locus YNL298W, strain CLA4 (second series), hits give low values
[20] = S. cerevisiae deletion strains, locus YNL322C, strain KRE1, hits give low values
[21] = S. cerevisiae deletion strains, locus YNR030W, strain Alg12, hits give low values
[22] = S. cerevisiae deletion strains, locus YOL006C, strain TOP1, hits give low values
[23] = S. cerevisiae deletion strains, locus YPL055C, strain LGE1, hits give low values
[24] = S. cerevisiae deletion strains, locus YPL241C, strain CIN2, hits give low values
[25] = S. cerevisiae deletion strains, locus YPR135W, strain CTF4, hits give low values

Measured: normalized growth

c1ccc(CSC2=NCCCN2)cc1
inactive: [1] 1 | [2] 0.993 | [3] 1.01 | [4] 0.977 | [5] 1.02 | [6] 1.01 | S. cerevisiae deletion strains, locus YGR229C, strain SMI1, hits give low values 1 | [7] 1.03 | [8] 1.01 | S. cerevisiae deletion strains, locus YJR043C, strain POL32, hits give low values 1.01 | [9] 0.997 | [10] 1 | [11] 0.993 | [12] 1.01 | [13] 1.04 | [14] 1.01 | [15] 1 | [16] 1.01 | [17] 1 | S. cerevisiae deletion strains, locus YNL128W, strain TEP1, hits give low values 1.02 | [18] 0.996 | [19] 1.05 | [20] 1.01 | [21] 1.02 | [22] 1.04 | [23] 0.984 | [24] 1.01 | [25] 1.08 | S. cerevisiae strains, strain wild type, hits give low values 1.01

COc1ccc(OC)c(S(=O)(=O)NCc2c(F)cccc2Cl)c1
inactive: [1] 0.994 | [2] 1.01 | S. cerevisiae deletion strains, locus YCL061C, strain MRC1, hits give low values 1.01 | [3] 1.02 | [4] 0.985 | [5] 1.04 | [6] 1.02 | [7] 1.02 | [8] 1 | [9] 1.01 | [10] 1.01 | [11] 0.928 | [12] 1.02 | [13] 1.02 | [14] 0.893 | [15] 0.992 | [16] 1.01 | S. cerevisiae deletion strains, locus YMR263W, strain SAP30, hits give low values 1.01 | [17] 1.09 | [18] 0.993 | [19] 1.02 | [20] 1.01 | [21] 1.02 | [22] 0.98 | [23] 1.02 | [24] 1.01 | [25] 1.01

COc1cc(Cl)c(NS(=O)(=O)c2cc(Br)c(Br)s2)c(OC)c1
inactive: S. cerevisiae deletion strains, locus YAR019C, strain CDC15, hits give low values 0.96 | S. cerevisiae deletion strains, locus YBL105C, strain PKC1, hits give low values 0.977 | S. cerevisiae deletion strains, locus YBR135W, strain CKS1, hits give low values 0.967 | S. cerevisiae deletion strains, locus YBR136W, strain MEC1, hits give low values 0.977 | S. cerevisiae deletion strains, locus YBR160W, strain CDC28, hits give low values 0.958 | S. cerevisiae deletion strains, locus YDL017W, strain CDC7, hits give low values 0.978 | S. cerevisiae deletion strains, locus YDL028C, strain MPS1, hits give low values 0.96 | [3] 0.977 | S. cerevisiae deletion strains, locus YDL108W, strain KIN28, hits give low values 0.957 | S. cerevisiae deletion strains, locus YDL132W, strain cdc53, hits give low values 0.954 | S. cerevisiae deletion strains, locus YDL214C, strain PRR2, hits give low values 0.916 | S. cerevisiae deletion strains, locus YDR052C, strain DBF4, hits give low values 0.988 | S. cerevisiae deletion strains, locus YDR054C, strain cdc34, hits give low values 0.953 | S. cerevisiae deletion strains, locus YDR226W, strain ADK1, hits give low values 0.962 | S. cerevisiae deletion strains, locus YDR477W, strain SNF1, hits give low values 0.904 | S. cerevisiae deletion strains, locus YER123W, strain YCK3, hits give low values 0.898 | S. cerevisiae deletion strains, locus YER133W, strain GLC7, hits give low values 0.918 | S. cerevisiae deletion strains, locus YFL009W, strain cdc4, hits give low values 0.948 | S. cerevisiae deletion strains, locus YFL029C, strain CAK1, hits give low values 0.956 | S. cerevisiae deletion strains, locus YFR003C, strain YPI1, hits give low values 0.973 | S. cerevisiae deletion strains, locus YFR019W, strain FAB1, hits give low values 0.964 | S. cerevisiae deletion strains, locus YFR028C, strain CDC14, hits give low values 0.949 | S. cerevisiae deletion strains, locus YGR040W, strain KSS1, hits give low values 0.888 | S. cerevisiae deletion strains, locus YGR052W, strain FMP48, hits give low values 0.923 | S. cerevisiae deletion strains, locus YGR092W, strain DBF2, hits give low values 0.831 | S. cerevisiae deletion strains, locus YHR079C, strain IRE1, hits give low values 0.905 | S. cerevisiae deletion strains, locus YHR082C, strain KSP1, hits give low values 0.924 | S. cerevisiae deletion strains, locus YHR205W, strain SCH9, hits give low values 0.933 | S. cerevisiae deletion strains, locus YIL147C, strain SLN1, hits give low values 0.961 | S. cerevisiae deletion strains, locus YJL095W, strain BCK1, hits give low values 0.885 | S. cerevisiae deletion strains, locus YJL128C, strain PBS2, hits give low values 0.923 | S. cerevisiae deletion strains, locus YJL157C, strain FAR1, hits give low values 0.919 | S. cerevisiae deletion strains, locus YJR016C, strain ILV3, hits give low values 0.972 | S. cerevisiae deletion strains, locus YJR066W, strain TOR1 (second series), hits give low values 0.858 | S. cerevisiae deletion strains, locus YJR066W, strain TOR1, hits give low values 0.896 | S. cerevisiae deletion strains, locus YKL048C, strain ELM1, hits give low values 0.969 | S. cerevisiae deletion strains, locus YKL067W, strain YNK1, hits give low values 0.9 | S. cerevisiae deletion strains, locus YKL101W, strain HSL1, hits give low values 0.917 | S. cerevisiae deletion strains, locus YKL193C, strain SDS22, hits give low values 0.959 | S. cerevisiae deletion strains, locus YKL203C, strain TOR2, hits give low values 0.986 | S. cerevisiae deletion strains, locus YLR133W, strain CKI1, hits give low values 0.959 | S. cerevisiae deletion strains, locus YLR403W, strain SFP1, hits give low values 0.922 | S. cerevisiae deletion strains, locus YML070W, strain DAK1, hits give low values 0.916 | S. cerevisiae deletion strains, locus YMR001C, strain CDC5, hits give low values 0.969 | S. cerevisiae deletion strains, locus YMR205C, strain PFK2 (second series), hits give low values 0.948 | S. cerevisiae deletion strains, locus YMR277W, strain FCP1, hits give low values 0.946 | S. cerevisiae deletion strains, locus YNL006W, strain LST8, hits give low values 0.955 | S. cerevisiae deletion strains, locus YNL020C, strain ARK1, hits give low values 0.931 | S. cerevisiae deletion strains, locus YNL161W, strain CBK1, hits give low values 0.97 | S. cerevisiae deletion strains, locus YNL183C, strain NPR1, hits give low values 0.904 | S. cerevisiae deletion strains, locus YNL207W, strain RIO2, hits give low values 0.962 | S. cerevisiae deletion strains, locus YNL222W, strain SSU72, hits give low values 0.95 | S. cerevisiae deletion strains, locus YNL307C, strain MCK1 (second series), hits give low values 0.902 | S. cerevisiae deletion strains, locus YOL078W, strain AVO1, hits give low values 0.96 | S. cerevisiae deletion strains, locus YOL136C, strain PFK27, hits give low values 0.901 | S. cerevisiae deletion strains, locus YOR061W, strain CKA2, hits give low values 0.912 | S. cerevisiae deletion strains, locus YOR119C, strain RIO1, hits give low values 0.918 | S. cerevisiae deletion strains, locus YOR231W, strain MKK1, hits give low values 0.908 | S. cerevisiae deletion strains, locus YOR329C, strain SCD5, hits give low values 0.965 | S. cerevisiae deletion strains, locus YPL031C, strain PHO85, hits give low values 0.894 | S. cerevisiae deletion strains, locus YPL153C, strain RAD53, hits give low values 0.866 | S. cerevisiae deletion strains, locus YPL204W, strain HRR25, hits give low values 0.868 | S. cerevisiae deletion strains, locus YPL209C, strain IPL1, hits give low values 0.976 | S. cerevisiae deletion strains, locus YPR025C, strain CCL1, hits give low values 0.968 | S. cerevisiae deletion strains, locus YPR106W, strain ISR1, hits give low values 0.954 | S. cerevisiae deletion strains, locus YPR111W, strain DBF20, hits give low values 0.938 | S. cerevisiae deletion strains, strain NNK1, hits give low values 0.975 | S. cerevisiae deletion strains, strain TSCII, hits give low values 0.963
active: [7] 0.664 | S. cerevisiae deletion strains, locus YLR113W, strain HOG1, hits give low values 0.815 | S. cerevisiae deletion strains, locus YPL256C, strain CLN2, hits give low values 0.856
